# According to PubChem BioAssay (NCATS):
# “And” between values parts separate entries of the source, which are not always exact repeats. Identical values can stand only once. Results filed as inconclusive are left out. A call without a number means that no potency is given here. The source made the active and inactive calls. Unless noted, calls come from the whole dose curve; as a rule, active = well fitted curve in the direction sought with a large enough effect; inconclusive = small, poorly fitted or top-dose-only effect, or another doubt; inactive = no such curve, though single readings can be large; an effect the other way counts as inactive or inconclusive.
# Assays:
# [1] = target: Cytochrome P450 2D6 (Homo sapiens) (UniProt P10635); assay: Cytochrome P450 family 2 subfamily D member 6 (CYP2D6) small molecule antagonists: luciferase biochemical (cell-free) qHTS assay (AID 1645840; active = well fitted curve in the direction sought with a large enough effect in the repeat runs; an effect the other way counts as inactive or inconclusive; note: nearly all actives have a fitted effect of over 55% in size; note: potency is the fitted concentration of half-maximal effect)
# Method in brief: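 P450-Glo CYP2D6 system: proluciferin substrate converted by enzyme to luciferin, read by luminescence proportional to activity. Enzyme-substrate mix with compound 10 min at room temperature, then NADPH regeneration 1 h before detection reagent.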
# [2] = Primary qHTS for inhibitors of nuclear receptor binding SET domain protein 2 (NSD2) in an isogenic RCH-ACV NSD2 p.E1099K mutant (9B) (AID 1645876); note: nearly all actives have a fitted effect of over 70% in size; note: potency is the fitted concentration of half-maximal effect
# [3] = Primary qHTS for inhibitors of nuclear receptor binding SET domain protein 2 (NSD2) in an RCH-ACV wild type WT cells (2C) (AID 1645877); note: nearly all actives have a fitted effect of over 70% in size; note: potency is the fitted concentration of half-maximal effect
# [4] = target: Glutathione peroxidase 1 (Homo sapiens) (UniProt P07203); assay: Primary qHTS Assay for Inhibitors of Recombinant Selenoprotein Glutathione Peroxidase 1 (GPX1) (AID 1845191); note: nearly all actives have a fitted effect of over 65% in size
# Method in brief: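 GPX1 10 nM, GR 100 nM, GSH 1 mM, NADPH 0.5 mM, CHP 0.5 mM (final). 30-min cpd preincubation, RT. Ex340/Em450 read t=0, t=15 min.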
# [5] = target: Cytochrome P450 2C9 (Homo sapiens) (UniProt P11712); assay: Cytochrome P450 family 2 subfamily C member 9 (CYP2C9) small molecule antagonists: luciferase biochemical (cell-free) qHTS assay (AID 1645842; active = well fitted curve in the direction sought with a large enough effect in the repeat runs; an effect the other way counts as inactive or inconclusive; note: nearly all actives have a fitted effect of over 55% in size)
# Method in brief: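 P450-Glo CYP2C9 system: proluciferin substrate with enzyme in mix containing 0.4% BSA, 10 min at room temperature, then NADPH regeneration solution added and incubated 1 h at 37C. Detection reagent stopped reaction; luminescence read after 20 min as RLU.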
# [6] = target: N-terminal Xaa-Pro-Lys N-methyltransferase 1 (Homo sapiens) (UniProt Q9BV86); assay: Confirmatory qHTS for Inhibitors of N-terminal methyltransferase 1 (NTMT1): MTaseGlo Assay (AID 1645874); note: potency is the fitted concentration of half-maximal effect; nearly all actives have a fitted effect of over 65% in size
# Method in brief: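 Enzyme mix (125 nM NTMT1, 100 uM SAM) + compound, 15 min RT; + 1 uM SPKRIA, 30 min RT, dark; MTase-Glo reagent 30 min, detection solution 30 min; luminescence. % inhibition vs no-enzyme/DMSO controls, 4-parameter Hill fit.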
# [7] = target: Catechol O-methyltransferase (Homo sapiens) (UniProt P21964); assay: Confirmatory Screen for Target Class Profiling of Small Molecule Inhibitors of Methyltransferases (AID 1745852; calls by dose curve; note: potency is the fitted concentration of half-maximal effect); details: MTase-Glo luminescence, SAH detection, recombinant enzyme; measured here: COMT max response; stronger effect = lower value
# [8] = target: Guanidinoacetate N-methyltransferase (Homo sapiens) (UniProt Q14353); assay: as above; details: activity change, negative = inhibition: at 57.3 µM (top of the series) unless noted
# [9] = target: Nicotinamide N-methyltransferase (Homo sapiens) (UniProt P40261); assay: as above; details: MTase-Glo luminescence, SAH detection, recombinant enzyme; measured here: NNMT max response; stronger effect = lower value
# [10] = target: Phenylethanolamine N-methyltransferase (Homo sapiens) (UniProt P11086); assay: as above; details: MTase-Glo luminescence, SAH detection, recombinant enzyme; measured here: PNMT max response; stronger effect = lower value
# [11] = target: Cytochrome P450 3A4 (Homo sapiens) (UniProt P08684); assay: Cytochrome P450 family 3 subfamily A member 4 (CYP3A4) small molecule antagonists: luciferase qHTS assay (AID 1645841; active = well fitted curve in the direction sought with a large enough effect in the repeat runs; an effect the other way counts as inactive or inconclusive; note: potency is the fitted concentration of half-maximal effect; nearly all actives have a fitted effect of over 45% in size)
# Method in brief: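 P450-Glo CYP3A4 enzyme with proluciferin substrate was preincubated with DMSO-dissolved compounds for 10 min at room temperature. NADPH regeneration solution started a 1 h reaction. Detection reagent stopped it, and luminescence was read after 20 min.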
# Chain of Cytochrome P450 2D6 (Homo sapiens) (P10635 whole entry, looked up): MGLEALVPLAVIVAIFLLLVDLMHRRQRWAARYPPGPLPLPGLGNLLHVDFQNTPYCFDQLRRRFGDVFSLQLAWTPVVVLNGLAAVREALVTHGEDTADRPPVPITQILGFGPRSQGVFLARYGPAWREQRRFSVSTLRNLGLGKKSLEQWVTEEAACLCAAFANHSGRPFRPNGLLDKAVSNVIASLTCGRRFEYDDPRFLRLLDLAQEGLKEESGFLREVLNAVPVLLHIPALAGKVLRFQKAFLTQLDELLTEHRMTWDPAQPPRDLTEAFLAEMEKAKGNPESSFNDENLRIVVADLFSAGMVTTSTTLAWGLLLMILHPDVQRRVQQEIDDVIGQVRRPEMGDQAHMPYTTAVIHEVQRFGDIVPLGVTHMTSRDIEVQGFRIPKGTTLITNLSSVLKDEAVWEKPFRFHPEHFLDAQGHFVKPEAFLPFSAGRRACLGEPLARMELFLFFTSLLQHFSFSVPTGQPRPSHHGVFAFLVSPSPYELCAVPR
# Chain of Glutathione peroxidase 1 (Homo sapiens) (P07203 whole entry, looked up): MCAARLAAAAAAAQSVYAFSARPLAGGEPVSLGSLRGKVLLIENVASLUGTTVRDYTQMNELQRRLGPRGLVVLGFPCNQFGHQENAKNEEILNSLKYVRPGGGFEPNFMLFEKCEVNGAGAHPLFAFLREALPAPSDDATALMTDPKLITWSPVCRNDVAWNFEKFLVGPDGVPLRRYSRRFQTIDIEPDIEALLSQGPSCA
# Chain of Nicotinamide N-methyltransferase (Homo sapiens) (P40261 whole entry, looked up): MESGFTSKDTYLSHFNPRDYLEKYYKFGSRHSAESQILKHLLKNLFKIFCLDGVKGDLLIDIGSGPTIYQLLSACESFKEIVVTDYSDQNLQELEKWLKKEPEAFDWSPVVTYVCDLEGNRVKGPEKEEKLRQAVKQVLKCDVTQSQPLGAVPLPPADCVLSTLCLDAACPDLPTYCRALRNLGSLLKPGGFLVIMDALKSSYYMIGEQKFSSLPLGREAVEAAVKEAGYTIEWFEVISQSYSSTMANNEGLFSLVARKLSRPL
# Chain of Catechol O-methyltransferase (Homo sapiens) (P21964 whole entry, looked up): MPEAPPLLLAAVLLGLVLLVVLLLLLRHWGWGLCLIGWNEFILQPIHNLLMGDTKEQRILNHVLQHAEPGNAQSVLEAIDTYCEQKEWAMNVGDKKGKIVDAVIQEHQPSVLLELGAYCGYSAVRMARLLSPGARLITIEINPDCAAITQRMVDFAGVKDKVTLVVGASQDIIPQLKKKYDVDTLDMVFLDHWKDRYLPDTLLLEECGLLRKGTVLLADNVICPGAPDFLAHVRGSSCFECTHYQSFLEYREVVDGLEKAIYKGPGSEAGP
# Chain of Phenylethanolamine N-methyltransferase (Homo sapiens) (P11086 whole entry, looked up): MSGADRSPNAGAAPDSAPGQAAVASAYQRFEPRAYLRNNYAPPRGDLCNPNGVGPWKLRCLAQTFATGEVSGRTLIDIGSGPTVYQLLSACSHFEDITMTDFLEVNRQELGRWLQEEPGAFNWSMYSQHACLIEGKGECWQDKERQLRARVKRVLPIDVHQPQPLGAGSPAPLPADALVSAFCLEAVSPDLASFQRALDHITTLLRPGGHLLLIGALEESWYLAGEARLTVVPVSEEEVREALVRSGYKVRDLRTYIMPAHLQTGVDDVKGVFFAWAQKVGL
# Chain of N-terminal Xaa-Pro-Lys N-methyltransferase 1 (Homo sapiens) (Q9BV86 whole entry, looked up): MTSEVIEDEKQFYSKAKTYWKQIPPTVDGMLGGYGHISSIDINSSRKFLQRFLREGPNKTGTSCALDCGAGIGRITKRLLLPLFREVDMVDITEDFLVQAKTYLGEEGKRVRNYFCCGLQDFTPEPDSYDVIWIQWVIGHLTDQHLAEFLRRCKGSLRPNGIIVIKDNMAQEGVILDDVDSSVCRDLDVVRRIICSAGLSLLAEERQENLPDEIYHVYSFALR
# Chain of Cytochrome P450 3A4 (Homo sapiens) (P08684 whole entry, looked up): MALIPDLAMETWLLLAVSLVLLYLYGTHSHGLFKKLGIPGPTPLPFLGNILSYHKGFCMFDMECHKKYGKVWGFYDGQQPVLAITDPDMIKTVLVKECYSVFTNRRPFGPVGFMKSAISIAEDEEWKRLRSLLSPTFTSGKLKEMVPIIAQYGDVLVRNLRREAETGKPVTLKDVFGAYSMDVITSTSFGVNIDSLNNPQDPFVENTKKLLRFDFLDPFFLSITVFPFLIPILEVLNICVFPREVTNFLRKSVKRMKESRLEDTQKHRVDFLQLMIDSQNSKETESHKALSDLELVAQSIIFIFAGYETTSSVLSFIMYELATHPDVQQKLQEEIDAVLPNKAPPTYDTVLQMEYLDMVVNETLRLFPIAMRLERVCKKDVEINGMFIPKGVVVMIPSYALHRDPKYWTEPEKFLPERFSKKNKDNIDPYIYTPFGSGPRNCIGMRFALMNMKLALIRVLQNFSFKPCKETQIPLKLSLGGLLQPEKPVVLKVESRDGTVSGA
# Chain of Cytochrome P450 2C9 (Homo sapiens) (P11712 whole entry, looked up): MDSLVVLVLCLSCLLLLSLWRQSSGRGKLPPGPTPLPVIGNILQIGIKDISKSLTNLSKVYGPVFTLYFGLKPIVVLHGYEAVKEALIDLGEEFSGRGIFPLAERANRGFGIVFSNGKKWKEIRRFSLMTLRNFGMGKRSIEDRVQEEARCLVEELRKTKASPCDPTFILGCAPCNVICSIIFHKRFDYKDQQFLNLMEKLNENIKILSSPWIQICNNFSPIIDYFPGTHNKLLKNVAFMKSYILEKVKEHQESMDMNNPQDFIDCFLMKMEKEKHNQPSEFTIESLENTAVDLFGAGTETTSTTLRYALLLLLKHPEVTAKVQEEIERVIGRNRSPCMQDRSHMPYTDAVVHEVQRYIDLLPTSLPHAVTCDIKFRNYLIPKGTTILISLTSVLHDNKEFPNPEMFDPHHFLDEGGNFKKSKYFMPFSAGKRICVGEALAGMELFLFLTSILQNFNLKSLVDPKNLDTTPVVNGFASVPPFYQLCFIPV
compound,measurement,setting,value
COC(=O)CCSCc1ccc(-c2onc(C)c2NC(=O)OC(C)c2ccccc2Cl)cc1 (stereo not given),Potency,[1],2.68 µM (active)
same,Potency,[2],inactive
same,Potency,[3],inactive
same,Potency,[4],inactive
Cc1oc2ccccc2c1CNC(=O)NCc1cccs1,Potency,[1],1.9 µM (active)
same,Potency,[2],inactive
same,Potency,[3],inactive
same,Potency,[4],inactive
C[C@@H](O)[C@H](NC(=O)c1ccc(C#Cc2ccc(CN3CCOCC3)cc2)cc1)C(=O)NO,Potency,[1],inactive
same,Potency,[3],inactive
same,Potency,[4],inactive
O=C1CC2(CCCC2)[C@H](O)C(=O)N1CCCCN1CCN(c2ncccn2)CC1,Potency,[1],12 µM (active)
same,Potency,[2],inactive
same,Potency,[3],inactive
same,Potency,[4],inactive
CCOc1cc(N2CCC(O)CC2)ccc1Nc1ncc2c(n1)N(C1CCCC1)CCC(=O)N2C,Potency,[1],inactive
same,Potency,[2],2.05 µM (active)
same,Potency,[3],1.83 µM (active)
same,Potency,[4],inactive
CCN1CCN(Cc2ccc(Nc3ncc(F)c(-c4cc(F)c5nc(C)n(C(C)C)c5c4)n3)nc2)CC1,Potency,[5],inactive
same,Potency,[6],20 µM (active)
same,Potency,[2],728 nM (active) and 468 nM (active)
same,Potency,[3],649 nM (active) and 417 nM (active)
same,activity,[7],-78.7%
same,Potency,[8],15.2 µM (active)
same,activity,[9],-61.4%
same,activity,[10],-75%
same,Potency,[4],inactive
COc1cccc(Nc2ncnn3ccc(CN4CC[C@@H](N)[C@H](O)C4)c23)c1,Potency,[1],9.52 µM (active)
same,Potency,[2],4.68 µM (active)
same,Potency,[4],inactive
COc1ccc(C2(O)CCC(N3CC[C@@H](NC(=O)CNC(=O)c4cccc(C(F)(F)F)c4)C3)CC2)cn1 (stereo not given in full),Potency,[1],10.7 µM (active)
same,Potency,[2],inactive
same,activity,[7],-5.05%
same,"activity change, negative = inhibition",[8],-4.96%
same,activity,[9],0.219%
same,activity,[10],0.417%
same,Potency,[4],inactive
Cc1ccc(NC(=O)c2ccc(CN3CC[C@H](N(C)C)C3)c(C(F)(F)F)c2)cc1Nc1nccc(-c2cncnc2)n1,Potency,[11],1.69 µM (active)
same,Potency,[2],8.11 µM (active)
same,Potency,[3],7.23 µM (active)
O=C(O)c1cc(-c2c(-c3ccccc3)nn3ccccc23)n[nH]c1=O,Potency,[1],inactive
same,Potency,[2],inactive
same,Potency,[3],inactive
same,Potency,[4],inactive
